In the supplement of paper PMC3484114 one finds cell growth data, which are given here for 39 compounds.

± gives the standard deviation.

The test deals with OVCAR-3-derived ovarian cancer stem-like cells (spheroids). The test can be described thus: cell growth relative to untreated control; higher = more growth (less inhibition). The settings on record: 2.29 µM; 96 h. Put shortly:
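OVCAR-3 spheroid-derived stem-like cells were trypsin-dissociated, seeded at 50,000 cells/mL in stem cell medium in ultra-low attachment 96-well plates and preincubated 24 h. Compounds were then added at 2.29 uM for 96 h at 37°C, 5% CO2, in 4 replicate wells. Viability was read as TOX8 resazurin fluorescence (ex 560/em 590 nm) after 4 h. Percent growth was calculated relative to untreated wells after blank subtraction and Grubbs outlier removal.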
Consider `O=C(Nc1ccc2c(c1)oc(=O)c1ccccc12)C(Cl)Cl`, for which the cell growth was found to be 10.2 ± 2.1%.

`CC(C)(C)CC(C)(C)NCC(O)COc1ccc(C(C)(C)c2ccc(OCC(O)CNC(C)(C)CC(C)(C)C)cc2)cc1` (centres undefined): the cell growth was determined as 7.1 ± 2.1%.

`CC(=O)Oc1ccc(C(c2ccc(OC(C)=O)cc2)c2ccccn2)cc1` yielded a cell growth of 20.8 ± 5.2%.

The compound `Cc1ccc2[nH]c(O)c(N=Nc3ccccc3[N+](=O)[O-])c2c1` came in with a cell growth of 108 ± 15%.

For `Cc1nc2c(nc1C)C(=O)c1ccccc1C2=O`, the cell growth stood at 54.6 ± 6.1%.

On to `Cc1nc2c(o1)C(=O)c1ccccc1C2=Nc1ccccc1`, for which the cell growth is 123 ± 56%.

`CN(C)c1nc(=NCc2ccco2)ss1` came in with a cell growth of 93.7 ± 7%.

`COC(=O)c1ccc(NCc2cc(O)ccc2O)cc1`: the cell growth is 108 ± 12%.

In turn, `Cc1c2c(cc3c1[nH]c1ccccc13)C=NCC2` registered a cell growth of 227 ± 75%.

The compound `O=C(OCC12CC3CC(CC(C3)C1)C2)c1ccc(NCc2cc(O)ccc2O)cc1` registered a cell growth of 159 ± 28%.

For `COc1ccc2cccc(C(=N)c3ccc(C)c4c3CCC4)c2c1`, the cell growth is 95.3 ± 25%.

As to `CC1=CC(=C(c2ccc(N)cc2)c2ccc(N)cc2)C=CC1=N`, the cell growth came out at 50.4 ± 6.5%.

As for `CN(C)CCOC1(Cc2ccc(F)cc2)CCC(C(C)(C)C)CC1` (centres undefined), the cell growth came to 109 ± 34%.

Compound `CC(=O)NC(CC(C)C)C(=O)NC(Cc1ccccc1)C(=O)CCl` (centres undefined) gave a cell growth of 88.6 ± 12%.

`NC1=NCN([C@@H]2O[C@H](CO)[C@@H](O)[C@H]2O)C(=O)N1` showed a cell growth of 85.8 ± 11%.

As for `O=c1oc2ccccc2cc1-c1ccc([N+](=O)[O-])cc1`, the cell growth came to 38.6 ± 7.1%.

On to `Cc1ccccc1OCC(COC(=O)Nc1ccccc1)OC(=O)Nc1ccccc1` (centres undefined), for which the cell growth came out at 111 ± 16%.

`Cc1nc(N)nc(N)c1-c1ccc(Cl)c(Cl)c1` had a cell growth of 102 ± 13%.

In turn, `CCOC(=O)c1sc2[n+](c1C)C(=O)/C(=C/c1ccc([N+](=O)[O-])cc1)S2` gave a cell growth of 94.2 ± 27%.

As to `C[n+]1ccc(Nc2ccc(NC(=O)c3ccc(Nc4cc[n+](C)c5ccc([N+](=O)[O-])cc45)cc3[N+](=O)[O-])cc2)cc1`, the cell growth worked out at 70 ± 17%.

`COc1cc2c3c(c1OC)-c1cc4c(cc1CC3(C#N)N(C(=O)c1ccccc1)CC2)OCO4` (centres undefined): the cell growth stood at 93.1 ± 24%.

Consider `CN1c2c(nc(N)[nH]c2=O)NCC1CCNc1ccc(C(=O)NC(CCC(=O)O)C(=O)O)cc1` (centres undefined), for which the cell growth turned out to be 101 ± 20%.

Compound `C=C1C(=O)OC2CC1C(OC(C)=O)C/C(C)=C/CC/C(C)=C\CCC2(C)O` (centres undefined) showed a cell growth of 48.5 ± 5.5%.

Regarding `NC(N)=NCCCS(=O)(=O)Nc1ccc(Nc2c3ccccc3nc3cc([N+](=O)[O-])ccc23)cc1`, the cell growth was determined as 127 ± 32%.

Compound `O=C(CC1(O)C(=O)Nc2c(Cl)ccc(Cl)c21)c1ccc(Cl)cc1Cl` (centres undefined) had a cell growth of 123 ± 11%.

`OCCNCCN1CCN(CCCN2c3ccccc3Sc3ccc(C(F)(F)F)cc32)CC1` had a cell growth of 126 ± 42%.

As for `CO[C@H](C(=O)[C@@H](O)[C@@H](C)O)[C@@H]1Cc2cc3cc(O[C@H]4C[C@@H](O[C@H]5C[C@@H](O)[C@H](O)[C@@H](C)O5)[C@H](O)[C@@H](C)O4)c(C)c(O)c3c(O)c2C(=O)[C@H]1O[C@H]1C[C@@H](O[C@H]2C[C@@H](O[C@H]3C[C@](C)(O)[C@H](O)[C@@H](C)O3)[C@@H](O)[C@@H](C)O2)[C@H](O)[C@@H](C)O1`, the cell growth was found to be 10.8 ± 3.6%.

Consider `COc1ccc(/C=C2\CCCc3ccccc3C2=O)cc1`, for which the cell growth is 54.4 ± 10%.

With `CN1CCN(CCCN2c3ccccc3Sc3ccc(C(F)(F)F)cc32)CC1`, the cell growth turned out to be 79.1 ± 24%.

Take `COc1cc2oc3cc(=O)cc4oc(-c5ccccc5)cc(c2c2c1CCC(c1ccccc1)O2)c43` (centres undefined): the cell growth came out at 150 ± 80%.

On to `C=C(C#N)C(=O)OCC(CC)CC.C=C(C#N)C(=O)OCC(CC)CC.CS(C)=O.CS(C)=O.Nc1c(N=Nc2ccc(-c3ccc(N=Nc4cc(S(=O)(=O)[O-])c5ccccc5c4N)cc3)cc2)cc(S(=O)(=O)[O-])c2ccccc12.[Pt+2]`, for which the cell growth stood at 107 ± 14%.

On to `COC1CN(C)C(=Nc2cccc3ccccc23)S1` (centres undefined), for which the cell growth is 130 ± 21%.

Compound `Cc1cc2c(c3oc(C4(C)OC4C4OC4C)cc(=O)c13)C(=O)c1c(O)c(C3CC(C)(N(C)C)C(O)C(C)O3)cc(C3CC(N(C)C)C(O)C(C)O3)c1C2=O` (centres undefined) came in with a cell growth of 47.6 ± 40%.

`OC(CN1CCCCC1)c1ccc(/C=C/c2ccc(Cl)cc2)cc1` (centres undefined) yielded a cell growth of 112 ± 16%.

In turn, `COc1cc2oc(=O)cc(C)c2cc1[N+](=O)[O-]` had a cell growth of 137 ± 45%.

In the case of `CN(C)/N=N/c1nc[nH]c1C(N)=O`, the cell growth stood at 164 ± 14%.

`N[C@H](C(=O)O)[C@H]1ON=C(Cl)[C@H]1O`: the cell growth was found to be 91.4 ± 16%.

As for `Cc1ccc(/C=C2\CNC/C(=C\c3ccc(C)cc3)C2=O)cc1`, the cell growth was 44.5 ± 10%.

In turn, `Nc1ncnc2c1nc(Cl)n2[C@@H]1O[C@@H]2COP(=O)(O)O[C@H]2[C@H]1O` returned a cell growth of 115 ± 43%.
